Measured values as given in ChEMBL document CHEMBL3988442, “University of Dundee, Small-Polar-MMV Screening Library” (2021).
In all, about 48,000 compounds went through this assay and about 13,000 (27%) showed an effect of 50% or more. Some of the results follow.

These compounds were tested on Wolbachia pipientis (assay: Anti-Wolbachia Cell-Based Screen). Conditions: 5 µM.
Type: functional
Design: scale not given: in the data most compounds retested in dose-response had high values
In the case of `Cc1nccc(N[C@H]2CN(CCC(=O)NC3CCCC3)C[C@@H]2C2CC2)n1`, the “Percent Effect” value is reported as -19.22%.
With `CC(C)=CCC1(CO)CCCN(S(=O)(=O)N2CCCC2)C1` (stereo unspecified) the “Percent Effect” value was -19.27%.
In the case of `Cn1cc(CN2C[C@@H]3COC[C@]3(COc3ccc(C#N)cn3)C2)cn1`, the “Percent Effect” value is reported as -1.317%.
In the case of `Cc1ccc(CN2CCCn3c(nc(Cn4cncn4)cc3=O)C2)s1`, the “Percent Effect” value is reported as -3.936%.
In the case of `Oc1nc(N2CCOCC2)nc2c1CCN(Cc1ccccc1)CC2`, the “Percent Effect” value is reported as 129.9%.
In the case of `Cc1cc(-n2cnnn2)n2ncnc2n1`, the “Percent Effect” value is reported as 118.9%.
With `CCc1nc(C)c(CN2CCOC(CCCC(C)C)C2)[nH]1` (stereo unspecified) the “Percent Effect” value was -5.664%.
With `CCOCC(=O)NCC(CC)(OC)c1ccccc1` (stereo unspecified) the “Percent Effect” value was 1.259%.
For `Cc1cc(N(C)CCCn2cccn2)nc(-c2cccnc2)n1`, the “Percent Effect” value was 95.65%.
With `CCSCCNC(=O)Nc1cc(C(=O)N2CCOCC2)ccc1Cl` the “Percent Effect” value was 4.121%.
`Cc1ccnc(NC(=O)c2cccc(OCc3nnnn3C)c2)c1` was tested, and the “Percent Effect” value was 92.28%.
With `CC(C)(C)CN1CCCC2(CCN(C(=O)c3cn[nH]c3)C2)C1` (stereo unspecified) the “Percent Effect” value was -0.3441%.
For `COc1cccc(C(C)N2CCN(S(C)(=O)=O)CC2)c1` (stereo unspecified), the “Percent Effect” value was -19.03%.
With `O=C(CSc1nnc[nH]1)NCc1sccc1Br` the “Percent Effect” value was -6.223%.
`Cc1cc(C)nc(Nc2cccc(C3CCCN(CCO)C3)n2)n1` (stereo unspecified) was tested, and the “Percent Effect” value was 75.7%.
With `CCC(=O)N1CC[C@@H]2[C@H](CC1)N(Cc1cccc(C)n1)CCS2(=O)=O.O=C(O)C(F)(F)F` the “Percent Effect” value was -0.9694%.
In the case of `CC(NC(=O)C1CCN(S(N)(=O)=O)CC1)c1cccc(OC(F)F)c1` (stereo unspecified), the “Percent Effect” value is reported as 6.374%.
For `CCC(CC)C(CNC(=O)Nc1ccc(OC)cc1)N1CCOCC1` (stereo unspecified), the “Percent Effect” value was 4.336%.
In the case of `CC(Cc1ccco1)NS(=O)(=O)N1CCCCC1` (stereo unspecified), the “Percent Effect” value is reported as -4.951%.
For `Cc1nc(CN2CCC23CCN(Cc2ccoc2)CC3)cs1`, the “Percent Effect” value was 97.06%.
In the case of `CCSc1ncc(CN2CCN(c3nc(C)cnc3C)CC2)cn1`, the “Percent Effect” value is reported as -7.047%.
With `Cc1ccc(C(O)CN2CCN(Cc3nccn3C)CC2)cc1C` (stereo unspecified) the “Percent Effect” value was 121.6%.
For `O=C1[C@H]2CC[C@H](CN(c3ncnc4ccsc34)C2)N1CC1CC1`, the “Percent Effect” value was 70.25%.
For `CSc1ccccc1C(=O)N(C)C1CCCN(CCc2ccccc2)C1` (stereo unspecified), the “Percent Effect” value was -4.554%.
With `c1ccn(Cc2nnc3n2CCCN(c2cnccn2)C3)c1` the “Percent Effect” value was 100.7%.
For `CS(=O)(=O)NCC1CCCN(C(=O)Nc2ccccc2F)C1` (stereo unspecified), the “Percent Effect” value was 119.4%.
In the case of `O=C(NCCNC(=O)C1CC1)c1sccc1Br`, the “Percent Effect” value is reported as 0.3352%.
For `CCn1c(CN2CCC(O)(C(=O)OC)CC2)nc2c(F)cccc21`, the “Percent Effect” value was -8.235%.
In the case of `Cc1nn(CCC#N)c(C)c1CCC(=O)N(C)Cc1ccsc1`, the “Percent Effect” value is reported as 21.07%.
`Cc1ccsc1[C@@H]1CCN(C(=O)Cn2cc3ccccc3n2)C[C@H]1O` was tested, and the “Percent Effect” value was -6.576%.
With `O=c1[nH]c(-c2ccc(Cl)cc2)nc2c1CCNC2` the “Percent Effect” value was -17.05%.
With `O=C1N(Cc2ccc(F)c(F)c2)CCCC12CCN(C1CCCC1)C2` (stereo unspecified) the “Percent Effect” value was 7.69%.
`COc1ccc(C(=O)NCC(C)(O)CCc2ccccc2)cc1` (stereo unspecified) was tested, and the “Percent Effect” value was -2.442%.
`Cc1nc2cc(O)nn2c(C)c1CCC(=O)N(C)Cc1ccccc1` was tested, and the “Percent Effect” value was 86.37%.
`Cc1cnccc1N1CCN(c2nccc(CCC(F)(F)F)n2)CC1` was tested, and the “Percent Effect” value was 13.49%.
With `CC(C)(C)CN1CCOC[C@H]1c1nc(-c2cccc(F)c2)c[nH]1` the “Percent Effect” value was 4.483%.
`CN(C)C(=O)COCc1cncc2c1CCN(Cc1cnn(C)c1)C2.O=C(O)C(F)(F)F.O=C(O)C(F)(F)F` was tested, and the “Percent Effect” value was -8.97%.
For `O=C(NCC(O)COc1cccc(F)c1)C1(c2ccc(F)cc2)CC1` (stereo unspecified), the “Percent Effect” value was -1.107%.
`CCCN1CCc2nc(SCc3c(C)cc(C)cc3C)[nH]c(=O)c2C1` was tested, and the “Percent Effect” value was 4.96%.
With `CC1(C)CNC(=O)c2nc(-c3n[nH]c(=O)[nH]3)[nH]c2C1` the “Percent Effect” value was -9.314%.
In the case of `CC(C(=O)N1CCC(Nc2cccnn2)CC1)n1cccn1` (stereo unspecified), the “Percent Effect” value is reported as 60.47%.
`O=C(c1ccccn1)N1CCc2ncnc(N3CCOCC3)c2CC1` was tested, and the “Percent Effect” value was -1.06%.
In the case of `c1cnn(CC2CN(Cc3ccc(-n4ccnc4)cc3)CCO2)c1` (stereo unspecified), the “Percent Effect” value is reported as -4.298%.
`Cc1[nH]c2ccc(C#N)cc2c1CCNc1ncnc2c1CCNCC2` was tested, and the “Percent Effect” value was 9.456%.
`CC(=O)NCC(=O)N1CCn2cc(CN3CCCCC3)nc2C1.O=C(O)C(F)(F)F` was tested, and the “Percent Effect” value was -3.049%.
With `Cc1cnc(-c2nc(C3CCCN(Cc4ccccc4C)C3)no2)cn1.Cl` (stereo unspecified) the “Percent Effect” value was 93.62%.
With `Cc1ccccc1C(CNc1ncnc2c1CCNCC2)N(C)C` (stereo unspecified) the “Percent Effect” value was 105.5%.
With `Cc1cccc(NC2CCN(C(=O)Nc3ccc(F)c(F)c3)CC2)n1` the “Percent Effect” value was 86.81%.
In the case of `CCN(Cc1noc(C)n1)C(=O)C(c1cccc(C)c1)N(C)C` (stereo unspecified), the “Percent Effect” value is reported as 1.236%.
In the case of `COc1ccc(F)cc1C(C(=O)O)N1CCCN(C2CCCC2)CC1` (stereo unspecified), the “Percent Effect” value is reported as 11.4%.
In the case of `CC(C)c1nc(C2CCCN2CC(=O)Nc2nncs2)no1` (stereo unspecified), the “Percent Effect” value is reported as -0.6487%.
